# According to the supplement of paper PMC4466140:
# Key:
# Test in all cases: SPOT peptide array binding signal intensity (averaged, normalized) (arbitrary units (background-subtracted, floor 0; scale differs between SH3 domains)); higher = stronger binding of the SH3 domain to the peptide
# [1] = target: AgAbp1
# Outline: (§1)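 To measure binding, SH3 domains from four yeast species were fused to GST, expressed in E. coli BL21(DE3) and purified on glutathione Sepharose. Each domain was incubated at 10 μg/ml overnight at 4°C on cellulose membranes with synthetic 15-mer peptides whose cysteines were replaced by serines. Anti-GST antibody, an HRP anti-mouse secondary and luminol were used for detection, and images were quantified with Genespotter. Reported binding signal is normalized, background-subtracted spot intensity averaged over replicates, in arbitrary units that differ between domains.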
# [2] = target: AgBbc1
# Outline: as §1
# [3] = target: AgBem1-D1
# Outline: as §1
# [4] = target: AgBzz1-D1
# Outline: as §1
# [5] = target: AgBzz1-D2
# Outline: as §1
# [6] = target: AgCyk3
# Outline: as §1
# [7] = target: AgFus1
# Outline: as §1
# [8] = target: AgHof1
# Outline: as §1
# [9] = target: AgHse1
# Outline: as §1
# [10] = target: AgLsb1
# Outline: as §1
# [11] = target: AgLsb4
# Outline: as §1
# [12] = target: AgMyo5
# Outline: as §1
# [13] = target: AgNbp2
# Outline: as §1
# [14] = target: AgRvs167
# Outline: as §1
# [15] = target: AgSho1
# Outline: as §1
# [16] = target: AgSla1-D1-D2
# Outline: as §1
# [17] = target: AgSla1-D3
# Outline: as §1
# [18] = target: CaAbp1-D1
# Outline: as §1
# [19] = target: CaAbp1-D2
# Outline: as §1
# [20] = target: CaBbc1
# Outline: as §1
# [21] = target: CaBem1-D1
# Outline: as §1
# [22] = target: CaBzz1-D1
# Outline: as §1
# [23] = target: CaBzz1-D2
# Outline: as §1
# [24] = target: CaCyk3
# Outline: as §1
# [25] = target: CaFus1
# Outline: as §1
# [26] = target: CaHof1
# Outline: as §1
# [27] = target: CaHse1
# Outline: as §1
# [28] = target: CaLsb1
# Outline: as §1
# [29] = target: CaLsb4
# Outline: as §1
# [30] = target: CaMyo5
# Outline: as §1
# [31] = target: CaNbp2
# Outline: as §1
# [32] = target: CaRvs167
# Outline: as §1
# [33] = target: CaRvs167-3
# Outline: as §1
# [34] = target: CaSho1
# Outline: as §1
# [35] = target: CaSla1-D1-D2
# Outline: as §1
# [36] = target: CaSla1-D3
# Outline: as §1
# [37] = target: ScAbp1
# Outline: as §1
# [38] = target: ScBbc1
# Outline: as §1
# [39] = target: ScBem1-D1
# Outline: as §1
# [40] = target: ScBzz1-D1
# Outline: as §1
# [41] = target: ScBzz1-D2
# Outline: as §1
# [42] = target: ScCyk3
# Outline: as §1
# [43] = target: ScFus1
# Outline: as §1
# [44] = target: ScHof1
# Outline: as §1
# [45] = target: ScHse1
# Outline: as §1
# [46] = target: ScLsb1
# Outline: as §1
# [47] = target: ScLsb2
# Outline: as §1
# [48] = target: ScLsb3
# Outline: as §1
# [49] = target: ScLsb4
# Outline: as §1
# [50] = target: ScMyo3
# Outline: as §1
# [51] = target: ScMyo5
# Outline: as §1
# [52] = target: ScNbp2
# Outline: as §1
# [53] = target: ScPex13
# Outline: as §1
# [54] = target: ScRvs167
# Outline: as §1
# [55] = target: ScSho1
# Outline: as §1
# [56] = target: ScSla1-D1-D2
# Outline: as §1
# [57] = target: ScSla1-D3
# Outline: as §1
# [58] = target: SpAbp1-D1
# Outline: as §1
# [59] = target: SpBbc1
# Outline: as §1
# [60] = target: SpBzz1-D1
# Outline: as §1
# [61] = target: SpBzz1-D2
# Outline: as §1
# [62] = target: SpCyk3
# Outline: as §1
# [63] = target: SpHof1
# Outline: as §1
# [64] = target: SpHof1-2
# Outline: as §1
# [65] = target: SpHof1-3
# Outline: as §1
# [66] = target: SpHse1
# Outline: as §1
# [67] = target: SpLsb1
# Outline: as §1
# [68] = target: SpLsb4
# Outline: as §1
# [69] = target: SpMyo1
# Outline: as §1
# [70] = target: SpNbp2
# Outline: as §1
# [71] = target: SpPex13
# Outline: as §1
# [72] = target: SpRvs167
# Outline: as §1
# [73] = target: SpSla1-D1-D2
# Outline: as §1
# [74] = target: SpSla1-D3
# Outline: as §1
binder,measurement,setting,value
IVNKPLPPLPVAGSS,SPOT peptide array binding signal intensity,[1],177
same,SPOT peptide array binding signal intensity,[2],≤ 0
same,SPOT peptide array binding signal intensity,[3],5.5
same,SPOT peptide array binding signal intensity,[4],30
same,SPOT peptide array binding signal intensity,[5],17.5
same,SPOT peptide array binding signal intensity,[6],≤ 0
same,SPOT peptide array binding signal intensity,[7],1.5
same,SPOT peptide array binding signal intensity,[8],748
same,SPOT peptide array binding signal intensity,[9],17.5
same,SPOT peptide array binding signal intensity,[10],≤ 0
same,SPOT peptide array binding signal intensity,[11],7.5
same,SPOT peptide array binding signal intensity,[12],≤ 0
same,SPOT peptide array binding signal intensity,[13],≤ 0
same,SPOT peptide array binding signal intensity,[14],2.33
same,SPOT peptide array binding signal intensity,[15],6850
same,SPOT peptide array binding signal intensity,[16],1
same,SPOT peptide array binding signal intensity,[17],≤ 0
same,SPOT peptide array binding signal intensity,[18],21.5
same,SPOT peptide array binding signal intensity,[19],48
same,SPOT peptide array binding signal intensity,[20],≤ 0
same,SPOT peptide array binding signal intensity,[21],≤ 0
same,SPOT peptide array binding signal intensity,[22],459
same,SPOT peptide array binding signal intensity,[23],≤ 0
same,SPOT peptide array binding signal intensity,[24],0.5
same,SPOT peptide array binding signal intensity,[25],232
same,SPOT peptide array binding signal intensity,[26],55.2
same,SPOT peptide array binding signal intensity,[27],1300
same,SPOT peptide array binding signal intensity,[28],≤ 0
same,SPOT peptide array binding signal intensity,[29],≤ 0
same,SPOT peptide array binding signal intensity,[30],≤ 0
same,SPOT peptide array binding signal intensity,[31],≤ 0
same,SPOT peptide array binding signal intensity,[32],1.17
same,SPOT peptide array binding signal intensity,[33],≤ 0
same,SPOT peptide array binding signal intensity,[34],6570
same,SPOT peptide array binding signal intensity,[35],338
same,SPOT peptide array binding signal intensity,[36],0.5
same,SPOT peptide array binding signal intensity,[37],378
same,SPOT peptide array binding signal intensity,[38],0.25
same,SPOT peptide array binding signal intensity,[39],≤ 0
same,SPOT peptide array binding signal intensity,[40],≤ 0
same,SPOT peptide array binding signal intensity,[41],≤ 0
same,SPOT peptide array binding signal intensity,[42],≤ 0
same,SPOT peptide array binding signal intensity,[43],10
same,SPOT peptide array binding signal intensity,[44],1300
same,SPOT peptide array binding signal intensity,[45],32
same,SPOT peptide array binding signal intensity,[46],≤ 0
same,SPOT peptide array binding signal intensity,[47],≤ 0
same,SPOT peptide array binding signal intensity,[48],154
same,SPOT peptide array binding signal intensity,[49],≤ 0
same,SPOT peptide array binding signal intensity,[50],≤ 0
same,SPOT peptide array binding signal intensity,[51],≤ 0
same,SPOT peptide array binding signal intensity,[52],≤ 0
same,SPOT peptide array binding signal intensity,[53],2500
same,SPOT peptide array binding signal intensity,[54],97.8
same,SPOT peptide array binding signal intensity,[55],7450
same,SPOT peptide array binding signal intensity,[56],288
same,SPOT peptide array binding signal intensity,[57],1.5
same,SPOT peptide array binding signal intensity,[58],1580
same,SPOT peptide array binding signal intensity,[59],1
same,SPOT peptide array binding signal intensity,[60],159
same,SPOT peptide array binding signal intensity,[61],≤ 0
same,SPOT peptide array binding signal intensity,[62],3
same,SPOT peptide array binding signal intensity,[63],2930
same,SPOT peptide array binding signal intensity,[64],3490
same,SPOT peptide array binding signal intensity,[65],5540
same,SPOT peptide array binding signal intensity,[66],15
same,SPOT peptide array binding signal intensity,[67],47
same,SPOT peptide array binding signal intensity,[68],1.5
same,SPOT peptide array binding signal intensity,[69],184
same,SPOT peptide array binding signal intensity,[70],11
same,SPOT peptide array binding signal intensity,[71],15
same,SPOT peptide array binding signal intensity,[72],1580
same,SPOT peptide array binding signal intensity,[73],1200
same,SPOT peptide array binding signal intensity,[74],≤ 0
KKAPPPVVKPKPRNF,SPOT peptide array binding signal intensity,[1],4680
same,SPOT peptide array binding signal intensity,[2],58
same,SPOT peptide array binding signal intensity,[3],44.5
same,SPOT peptide array binding signal intensity,[4],316
same,SPOT peptide array binding signal intensity,[5],101
same,SPOT peptide array binding signal intensity,[6],≤ 0
same,SPOT peptide array binding signal intensity,[7],31
same,SPOT peptide array binding signal intensity,[8],63.5
same,SPOT peptide array binding signal intensity,[9],39
same,SPOT peptide array binding signal intensity,[10],1.75
same,SPOT peptide array binding signal intensity,[11],12.5
same,SPOT peptide array binding signal intensity,[12],≤ 0
same,SPOT peptide array binding signal intensity,[13],45
same,SPOT peptide array binding signal intensity,[14],6
same,SPOT peptide array binding signal intensity,[15],15
same,SPOT peptide array binding signal intensity,[16],8
same,SPOT peptide array binding signal intensity,[17],32.5
same,SPOT peptide array binding signal intensity,[18],3270
same,SPOT peptide array binding signal intensity,[19],6180
same,SPOT peptide array binding signal intensity,[20],154
same,SPOT peptide array binding signal intensity,[21],15.5
same,SPOT peptide array binding signal intensity,[22],1220
same,SPOT peptide array binding signal intensity,[23],2260
same,SPOT peptide array binding signal intensity,[24],5
same,SPOT peptide array binding signal intensity,[25],45.5
same,SPOT peptide array binding signal intensity,[26],1
same,SPOT peptide array binding signal intensity,[27],1.25
same,SPOT peptide array binding signal intensity,[28],2.5
same,SPOT peptide array binding signal intensity,[29],15.5
same,SPOT peptide array binding signal intensity,[30],1.5
same,SPOT peptide array binding signal intensity,[31],36.5
same,SPOT peptide array binding signal intensity,[32],11
same,SPOT peptide array binding signal intensity,[33],8
same,SPOT peptide array binding signal intensity,[34],23
same,SPOT peptide array binding signal intensity,[35],3160
same,SPOT peptide array binding signal intensity,[36],4.75
same,SPOT peptide array binding signal intensity,[37],7880
same,SPOT peptide array binding signal intensity,[38],3
same,SPOT peptide array binding signal intensity,[39],6
same,SPOT peptide array binding signal intensity,[40],178
same,SPOT peptide array binding signal intensity,[41],60
same,SPOT peptide array binding signal intensity,[42],7
same,SPOT peptide array binding signal intensity,[43],15
same,SPOT peptide array binding signal intensity,[44],3.5
same,SPOT peptide array binding signal intensity,[45],61
same,SPOT peptide array binding signal intensity,[46],20.5
same,SPOT peptide array binding signal intensity,[47],2
same,SPOT peptide array binding signal intensity,[48],≤ 0
same,SPOT peptide array binding signal intensity,[49],3.5
same,SPOT peptide array binding signal intensity,[50],≤ 0
same,SPOT peptide array binding signal intensity,[51],≤ 0
same,SPOT peptide array binding signal intensity,[52],32
same,SPOT peptide array binding signal intensity,[53],0.5
same,SPOT peptide array binding signal intensity,[54],5.17
same,SPOT peptide array binding signal intensity,[55],37.5
same,SPOT peptide array binding signal intensity,[56],3640
same,SPOT peptide array binding signal intensity,[57],17
same,SPOT peptide array binding signal intensity,[58],2160
same,SPOT peptide array binding signal intensity,[59],0.75
same,SPOT peptide array binding signal intensity,[60],318
